# Results as given in PubChem BioAssay AID1259343 (VanderVen Lab, College of Veterinary Medicine, Cornell …, 2017).
# About 2,900 (47%) of roughly 6,200 compounds were called active. The set was probably picked from earlier hits. Some of the results follow. Values without a mark were called inactive. No stated cut-off is given here; in the data, active means inhibition above about 50%; inactive means the rest. Where a SMILES comes first, the peptide text is derived from it. [ ]: non-standard residue; d: D form. Orn = NCCC[CH](N)C(=O)O
# Assay: Mycobacterium tuberculosis growth inhibition, primary screen (AID 1259343)
# Conditions: inhibition: at 10 µM, hits give high values; outcome: 10 uM
row,SMILES,inhibition
1,Cc1cccc(C(=O)Nc2cc(-c3cccs3)nn2-c2nc(C(C)C)cc(=O)[nH]2)c1,-9.66%
2,Fc1ccccc1COc1ccccc1CNc1nn[nH]n1,57.1% (active)
3,CC(C)Cc1cc(C(=O)N2CCOC(CCCc3ccccc3)C2)n[nH]1 (stereo not drawn),54.1% (active)
4,CSc1ccc(NC(=O)CN(C)Cc2ccc3c(c2)OCO3)cc1,72.3% (active)
5,O=C(Nc1nccs1)c1ccc(COc2ccc(F)cc2)o1,29.5%
6,CC(NC(=O)c1cc2c(s1)-c1ccccc1OC2)c1ccc(Br)cc1 (stereo not drawn),-1.38%
7,c1csc(CCNc2ncnc3sc4c(c23)CCC4)c1,-1.33%
8,Cc1cccc(N2CCN(C(=O)c3cc(COc4ccc(F)c(F)c4)on3)CC2)n1,52.2% (active)
9,Clc1ccc(Cc2noc(-c3cccs3)n2)c(Cl)c1,84.3% (active)
10,S=c1[nH]nc(Cc2ccccc2)o1,-26.6%
11,CC(C)c1cc(=O)[nH]c(-n2nc(-c3cccs3)cc2NC(=O)c2cccs2)n1,99.1% (active)
12,O=S(=O)(NCCC1=CCCCC1)c1cccc2nonc12,-1.1%
13,CC(C)S(=O)(=O)c1ccc(C(=O)Nc2onc3c2CCC3)cc1,84.8% (active)
14,Cc1cc(=O)[nH]c(-n2nc(C3CC3)cc2NC(=O)C23CC4CC(CC(C4)C2)C3)n1,99.1% (active)
15,c1cc2c3c(cccc3c1)/C(=N/OCC1CO1)C2 (stereo not drawn),101% (active)
16,CC1CN(c2ccc(-c3nnc(Br)s3)cc2)CC(C)(C)O1 (stereo not drawn),10.5%
17,CN(C)c1c(Cl)cccc1NC(=O)NCc1ccoc1,40.8%
18,Cc1ccc(Cl)cc1N1CCN(C(=O)c2ccc(=O)[nH]c2)CC1,32.4%
19,CC(C)CCc1nc(N2CCNCC2)c2cnn(-c3cccc(Cl)c3)c2n1,41.8%
20,N#Cc1cccc(NC(=O)c2cc(Cl)c3c(c2)OCCCO3)c1,56.4% (active)
21,O=S(=O)(Nc1ccc(Cl)cc1F)c1ccc(Cl)s1,-6.72%
22,Cc1ccc(-c2csc(SCC(=O)NC(C)(C#N)C3CC3)n2)cc1 (stereo not drawn),0.22%
23,Cc1[nH]ncc1CCCNC(=O)Nc1ccc(Cl)c(Cl)c1,-9.82%
24,CCOC(=O)C1CCCN(C(=O)c2cc(-c3cccc(OC)c3)nc3cc(-c4ccccc4)nn23)C1 (stereo not drawn),1.82%
25,C=C(C#N)C(O)c1ccc(-c2ccccc2)cc1 (stereo not drawn),27.8%

row,SMILES,inhibition
1,O=C(Nc1ccc(-c2ccco2)cc1)C1CCCN(C(=O)CCN2CCCO2)C1 (stereo not drawn),82.8% (active)
2,Cc1ccc(N2CCN(C(=O)C34CC5CC(CC(C5)C3)C4)CC2)cc1Cl,10.8%
3,CCOC(=O)c1sc(NN=C(C#N)C#N)c(C(=O)OCC)c1C,27.2%
4,c1ccc(-c2cn3c(n2)CCc2ccc4cccnc4c2-3)cc1,16.6%
5,CCCSc1nnc(NCc2ccc(OC)cc2)s1,33.5%
6,COc1ccc(NC(c2ccccn2)c2oc(CO)cc(=O)c2O)cc1 (stereo not drawn),84.2% (active)
7,Clc1ccc(Nc2nccc3c2ncn3Cc2ccccc2)cc1,57.3% (active)
8,CC(NCc1cn[nH]c1-c1ccc(-c2ccccc2)cc1)c1ccc(F)cc1 (stereo not drawn),83.9% (active)
9,COc1cc(NC(=O)c2ccc(CN3CC=CC3)cc2)cc(OC)c1,36.1%
10,Cc1cc(NC(=O)c2cc3ccccc3o2)n(-c2nc(C)c(C)c(=O)[nH]2)n1,-29.9%
11,Brc1ccc(OCCOc2cccc(-n3cnnn3)c2)cc1,69.1% (active)
12,CC(C)(C)c1ccc(-c2csc(NC=C(C#N)C#N)n2)cc1,75.2% (active)
13,O=C(Cc1ccc(-c2ccccc2)cc1)NCC(c1ccsc1)N1CCCC1 (stereo not drawn),37.7%
14,FC(F)(F)c1nnc2ccc(NCCC3CCCC3)nn12,18%
15,COc1ccc(CN(Cc2ccco2)CC(O)COc2ccc(Cl)cc2)cc1 (stereo not drawn),6.76%
16,C/C(=C/C(=O)C(C#N)c1nc2cc(Cl)ccc2s1)C1CC1 (stereo not drawn),63.6% (active)
17,O=C(CCS(=O)(=O)c1ccccc1F)Nc1ccc(I)cc1,80.2% (active)
18,COc1ccc2c(CC(=O)Nc3nc(CN4CCCCC4)cs3)coc2c1,26.5%
19,CC(C)CC1NC(=O)C(CCCN)NC(=O)C(C(C)C)NC(=O)C2CCCN2C(=O)C(Cc2ccccc2)NC(=O)C(CC(C)C)NC(=O)C(CCCN)NC(=O)C(C(C)C)NC(=O)C2CCCN2C(=O)C(Cc2ccccc2)NC1=O (stereo not drawn) (cyclo(FPV[Orn]LFPV[Orn]L); configuration not given here),46.4%
20,C=CCn1c2ccc(Br)cc2c2nc3ccccc3nc21,-22.9%
21,CN(C)c1ccc(Nc2nc3ccccc3n3nnnc23)cc1,11.8%
22,c1cc2c(cc1Oc1nc(CN3CCOCC3)nc3sc4c(c13)CCC4)CCC2,22.2%
23,O=C(c1cnn(-c2ccc(F)cc2)c1)c1ccccc1O,42.7%
24,CS(=O)(=O)CCC(=O)Nc1cccc(-n2cccc2)c1,81.7% (active)
25,CC(NC(=O)c1ccc(Br)o1)C12CC3CC(CC(C3)C1)C2 (stereo not drawn),0.12%

row,SMILES,inhibition
1,COc1cccc(CN2CCC(C(=O)Nc3ccc(Oc4ccccc4F)cc3)CC2)c1,62.3% (active)
2,O=C(CCc1nc(-c2ccncc2)no1)Nc1ccc(Oc2ccccc2)cc1,95.7% (active)
3,CN(C)C(=O)C1(CNC(=O)Nc2ccc(F)c(C(F)(F)F)c2)CCCC1,4.66%
4,CC(=O)CSc1ncnc2sc3c(c12)CCC(C)C3 (stereo not drawn),2.69%
5,O=C(Nc1cccc([N+](=O)[O-])c1)C1COc2ccccc2O1 (stereo not drawn),97.2% (active)
6,CCn1c2ccccc2c2cc(Nc3ccnc(NCCCN4CCOCC4)n3)ccc21,53.6% (active)
7,O=S(=O)(Nc1ccc(Cl)cc1)c1ccc(Cl)s1,-18.5%
8,O=C(Cc1ccsc1)N1CCN(Cc2cccc(-c3noc(-c4ccccc4)n3)c2)CC1,25.5%
9,Cc1ccc(NNC2CC(=O)N(N(C)C)C2=O)cc1 (stereo not drawn),78.2% (active)
10,CCN1c2ccccc2N(C)[C@]1(C)c1ccccc1,68.3% (active)
11,O=C(CSC1=NCCS1)N1c2ccccc2Sc2ccccc21,27.6%
12,CCc1cc(=O)[nH]c(-n2nc(C)cc2NC(=O)c2ccccc2SC)n1,99.7% (active)
13,O=S(=O)(Nc1ccccc1Br)c1ccccc1Br,91.4% (active)
14,O=C(c1ccc(F)c(F)c1F)N1CCC(Cc2ccc(-n3cccc3)cc2)CC1,56.5% (active)
15,COc1ccc(-c2noc(CSc3nnc(-c4ccc5c(c4)OCO5)o3)n2)cc1OC,78.9% (active)
16,Cc1ccc(OCC2CCCN(Cc3ccc(C#CCO)s3)C2)cc1 (stereo not drawn),82.9% (active)
17,CCc1ccc(-c2csc(N)n2)s1,76.7% (active)
18,COc1ccc(OC)c(Nc2nc(Cl)nc(Nc3cc(OC)ccc3OC)n2)c1,1.76%
19,CCN=c1scc(C)n1N=Cc1cc(Br)c(O)c(Br)c1,84.4% (active)
20,CCc1cc(=O)[nH]c(-n2nc(C)cc2NC(=O)C2CC(=O)N(c3ccccc3)C2)n1 (stereo not drawn),101% (active)
21,O=C(Nc1cccc(OCc2ccccn2)c1)C1CC1,18.7%
22,Cc1nc(SCc2ccc(C(=O)O)cc2)nc(N2CCN(C/C=C/c3ccccc3)CC2)c1C,5.19%
23,CC(C)(C)c1cc(C(=O)CCN2CCOCC2)cc(C(C)(C)C)c1O,102% (active)
24,Cc1nc2cc(NC(=O)C3CCCN(C(=O)OC(C)(C)C)C3)ccc2o1 (stereo not drawn),82.6% (active)
25,Cc1cc(C(=O)O)c(C)n1C,-7.58%

row,SMILES,inhibition
1,Nc1ccc(S(=O)(=O)Nc2ccc([N+](=O)[O-])cc2O)cc1,53.9% (active)
2,Cn1cc(C(=O)Nc2ccc(Oc3cccc(C#N)c3)cc2)ccc1=O,23.5%
3,COC(=O)C(=O)N1CCC(c2nc(-c3ccc(Cl)cc3)no2)CC1,20.8%
4,O=[N+]([O-])c1ccc(C=NC2=NN(c3cccc(C(F)(F)F)c3)CC2)o1,87.8% (active)
5,CC1CC1c1ccc(CCC(=O)Nc2ccccn2)o1 (stereo not drawn),48.8%
6,CCCOc1ccc(Cc2nn[nH]n2)cc1,34.6%
7,CCc1c(C)nc(-n2nc(C)cc2NC(=O)c2ccco2)[nH]c1=O,100% (active)
8,CC1CCN(C(=O)CSc2nnc(C(C)Oc3ccc(F)cc3)o2)CC1 (stereo not drawn),-37.3%
9,O=C(Nc1ccc([N+](=O)[O-])cc1)c1ccc(Br)s1,91.6% (active)
10,COc1cc(CNc2ccc3nc(C)sc3c2)ccc1OC(F)F,78.4% (active)
11,CCOc1c(Br)cc(C=CC(=O)c2ccc(F)cc2)cc1OC,-23.1%
12,c1ccc(-c2ccc(-c3nccn3CCn3ccnc3)s2)cc1,-34.9%
13,COC(=O)c1sccc1S(=O)(=O)Nc1cc(C)ccc1OC,54.2% (active)
14,CN(C)c1cccc(C(=O)NCC2COc3ccccc3C2)c1 (stereo not drawn),13.6%
15,Cc1cccc(CN(C)C)c1OC(=O)N(C)C,3.93%
16,N#CC(C(=O)COc1cc(F)ccc1F)c1nc2ccccc2s1 (stereo not drawn),91.5% (active)
17,O=C(Nc1cccc2ncccc12)C1CC2CCCC(C1)C2=O (stereo not drawn),-15.1%
18,CC(C)NC(=O)CSc1nnc(Nc2ccccc2Cl)s1,78.8% (active)
19,CS(=O)(=O)c1ccc([C@@H](O)[C@@H](CO)NC(=O)C(Cl)Cl)cc1,44.5%
20,Cc1ccc(C(=O)N2CCCN(C(=O)OC(C)(C)C)CC2)cc1S(C)(=O)=O,74.7% (active)
21,N#Cc1ccc(OS(=O)(=O)c2ccc(F)cc2)cc1,29.4%
22,C=CCN(CC=C)C(=O)CSc1nc(N)cc(=O)[nH]1,-27.6%
23,O=C1CCC(=O)N1c1ccc(-c2nc3sc4c(c3c(=O)o2)CCC4)cc1,-4.37%
